Screening data: PubChem BioAssay, several laboratories
Rows were chosen to be rich in hits. Some 2.7% of all compounds tested hit in one or more screens of this group.
Peg3 prom inh: Peg3 promoter-driven luciferase inhibitors, primary screen, cell-based, HeLa, luciferase luminescence | HeLa PEG-Prom luciferase reporter, overnight | inhibition, % at 20 µM | actives 1.7% (n = 360,000) | AID 588405, 2011;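 active means inhibition of at least 50% at 20 µM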
TRPM1 prom inh: inhibitors of MITF-dependent TRPM1 promoter reporter, primary screen, cell-based, SK-MEL-5, single point, luciferase; SK-MEL-5 TRPM1 promoter luciferase, 24 h; AID 488899, 2010; actives 0.83% (n = 330,000); inhibition, % at 12.5 µM;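 active means mean inhibition across replicates of 60% or more, whatever share of single replicates reaches that level; inconclusive means some that reach 60%, reason not given; inactive means mean inhibition across replicates below 60%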
Shn3 inh set2: reduction of Shn3 3'UTR firefly luciferase signal, primary screen, Schnurri-3 inhibitor project, cell-based, Clone20 osteoblasts, set 2 | AID 588674, 2011 | Clone20 osteoblast Shn3 3'UTR firefly luciferase, 24 h | inhibition, % at 12.5 µM | actives 0.52% (n = 360,000);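 active means mean inhibition of at least 75% with every replicate also reaching 75%; inconclusive means mean inhibition at least 75% but some replicate below; inactive means mean inhibition below 75%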;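 further: 0% = median of neutral control wells and 100% = pilot-screen positive control compound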
HIF-2a inh: HIF-2a reporter inhibitors, primary screen, luminescence, 786-0 RCC cells; 786-0 RCC cells HIF-2a reporter, luciferase luminescence, overnight; inhibition, % at 18.8 µM; actives 0.72% (n = 360,000); AID 624352, 2012;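 active means inhibition of the luminescence signal of 40% or more relative to plate controls, in a single-dose primary screen at 18.75 µM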
KKLEB cytotox: cytotoxicity in KKLEB CF airway cells, primary screen, cytotoxicity control for CF NF-kB inhibitor project, cell-based, uHTS, fluorescence assay plates; AID 602141, 2011; KKLEB CF airway cells viability, ATPlite luminescence, overnight; active compounds read low; cells stimulated with P. aeruginosa culture filtrate; activity change (cytotoxicity), % at 5 µM; actives 0.36% (n = 360,000);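 active means corrected activity change at or below -50% at 5 µM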
CF NFkB inh: inhibitors of PAF-induced NF-kB signaling, primary screen, cell-based, GFP fluorescence, uHTS; KKLEB NF-kB-GFP reporter, GFP fluorescence overnight; inhibition, % at 5 µM; actives 0.86% (n = 360,000);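 active means at least 50% inhibition at 5 µM, scaled per plate between neutral and stimulator controls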;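 further: PAF is a Pseudomonas aeruginosa culture filtrate used as stimulus; plate controls were PAF-stimulated DMSO wells for no effect and unstimulated DMSO wells for full effect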
* marks the source's active call; other numbers are inactive results; u = inconclusive; x = no result given.

SMILES | Peg3 prom inh | TRPM1 prom inh | Shn3 inh set2 | HIF-2a inh | KKLEB cytotox | CF NFkB inh
CCN(CC)Cc1ccc(NC(=O)c2sc3cc(Cl)ccc3c2Cl)cc1 | 105* | 3 | -3 | -118 | -3 | 2
COc1cccc(OC)c1C(=O)NNS(=O)(=O)c1ccc2ccccc2c1 | 20 | 6 | 3 | 6 | 16 | -11
C/C(=N\NC(=O)COc1ccccc1-c1ccccc1)c1ccccn1 | 46 | 84* | 98* | 13 | -18 | 10
CCOC(=O)C1=C(Cc2ccc(Cl)cc2)C(=O)c2ccccc2C1=O | 50* | 17 | 78 | -112 | -4 | 6
COc1ccc(N/C=C/C(=O)c2ccccc2)cc1 | -36 | 14 | 6 | -55 | -54* | -18
CN(C)CCCNc1ccc(-c2cc(Nc3cccc(Cl)c3)ncn2)cn1 | 8 | 4 | -29 | -17 | -19 | 16
S=c1[nH]nc(C2CCCCC2)n1/N=C/c1ccncc1 | 2 | -3 | -7 | 11 | -12 | 85*
CCCCC#Cc1ccc2c(c1)COc1c3ccccc3nn1-2 | -319 | -14 | -66 | -254 | 2 | 14
C=C(c1ccccc1Cl)[n+]1ccccc1 | 12 | -7 | 4 | 10 | 5 | -7
Cc1nc(NC(=O)c2ccc(-c3cc4ccccc4oc3=O)cc2)ccc1Br | 82* | 0 | -9 | 9 | -1 | 4
CC(C)(C)c1nnc(N/N=C/c2cc(Br)ccc2O)n(N)c1=O | 73* | 68* | 86* | -8 | -20 | 24
O=C1NC(Cc2ccc(O)cc2)c2nc3cc(Cl)ccc3c(=O)n2-c2cc3ccccc3cc21 (centres undefined) | 57* | x | 66 | -20 | -9 | 0
Oc1c(CN2CCOCC2)cc(COCc2ccccc2)c2cccnc12 | 50 | 85* | 90* | 17 | 1 | -2
C[C@H](CO)N1C[C@H](C)[C@H](CN(C)C(=O)NC2CCCCC2)Oc2ncc(Br)cc2C1=O | 4 | x | -10 | 2 | 11 | -24
Cc1ccc(-c2c[n+](Cc3cccc(Cl)c3)c3n2CCC3)cc1 | 24 | 67* | 47 | 10 | 3 | -8
CC(NCc1cccc(OCc2ccccc2)c1)C(O)c1ccccc1 (centres undefined) | 2 | -6 | 6 | 3 | -9 | 24
O=C(c1ccc(Cl)cc1)C1CCN(Cc2ccccc2)CC1 | 10 | x | -3 | 2 | -9 | 9
CCc1ccc(/C=C2\SC(=S)N(CCCC(=O)N3CCN(C)CC3)C2=O)cc1 | 25 | x | -13 | 38 | -15 | 22
Cc1ccc(CSc2nc3ccncc3[nH]2)cc1 | -34 | 0 | 20 | -19 | -70* | 0
Cc1cc(C(=O)NC2CCCc3c2cnn3-c2cccc(C)c2C)n(C)n1 (centres undefined) | 6 | 28 | 91* | 11 | -12 | -17
COc1ccc(-c2nn(-c3ccccc3)cc2/C=N/N=C(N)N)cc1OC | 104* | 94* | -1 | 15 | -14 | 12
Cc1ccc(NC(=S)N/N=C/c2ccc([N+](=O)[O-])s2)cc1 | 6 | 70* | 66 | -56 | 6 | -2
Cc1ccc(C)c(NC(=O)c2cc[n+](C)cc2)c1 | 14 | 5 | -6 | 10 | -3 | -1
O=C(O)c1cccc(-c2noc(-c3cccc(Cl)c3)n2)c1 | 54* | 92* | 78 | 79* | -3 | -5
COc1ccc(S(=O)(=O)NCC(=O)N(CC(=O)NCC2CCCO2)Cc2ccc(F)cc2)cc1 (centres undefined) | -1 | -6 | -1 | 9 | -4 | 1
